Data reported in PubChem BioAssay AID624330 (Southern Research Specialized Biocontainment Screening …, 2012).
In all, about 340,000 compounds went through this assay and about 2,100 (0.62%) were called active.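 Rule for the calls: active = first-screen hits whose inhibition reached a set limit at any dose in the follow-up dose series; inconclusive = inhibition above the set first-screen limit but never retested; inactive = the rest.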 These entries were drawn from the full list. Potency and affinity values are given separately.

Target: Rac GTPase-activating protein 1 (Homo sapiens) (UniProt Q9H0H5)
Test: MgcRacGAP GTPase-activating activity inhibitors, confirmation, biochemical, ADP Hunter fluorescence, primary and confirmatory (AID 624330);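 note: fluorescence reports GDP produced by GAP-driven GTP hydrolysis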
Conditions: MgcRacGAP-stimulated Rac1 GTP hydrolysis, at 30 µM, hits give high values, GST-tagged Rac1 F28L mutant substrate

Sequence of Rac GTPase-activating protein 1 (Homo sapiens) (Q9H0H5 whole entry, looked up): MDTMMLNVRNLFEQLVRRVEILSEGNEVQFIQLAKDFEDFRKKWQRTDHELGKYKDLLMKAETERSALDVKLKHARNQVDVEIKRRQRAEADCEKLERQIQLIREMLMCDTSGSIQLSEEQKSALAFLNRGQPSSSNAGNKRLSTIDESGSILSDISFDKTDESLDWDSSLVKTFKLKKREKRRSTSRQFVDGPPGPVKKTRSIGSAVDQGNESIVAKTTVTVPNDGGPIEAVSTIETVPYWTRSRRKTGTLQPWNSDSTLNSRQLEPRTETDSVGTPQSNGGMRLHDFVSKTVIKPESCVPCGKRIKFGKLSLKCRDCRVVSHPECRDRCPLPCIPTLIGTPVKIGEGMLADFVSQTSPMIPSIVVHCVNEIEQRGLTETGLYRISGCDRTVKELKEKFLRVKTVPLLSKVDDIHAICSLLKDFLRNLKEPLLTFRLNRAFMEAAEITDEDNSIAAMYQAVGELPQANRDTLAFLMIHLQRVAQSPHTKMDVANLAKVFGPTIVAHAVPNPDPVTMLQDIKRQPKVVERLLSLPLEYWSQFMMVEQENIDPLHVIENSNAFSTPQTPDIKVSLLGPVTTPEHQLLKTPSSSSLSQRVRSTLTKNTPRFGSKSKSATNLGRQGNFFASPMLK

inhibition, inactive:
CCN(CC)S(=O)(=O)c1ccc(C(=O)Oc2cc(C)[nH]c(=O)c2[N+](=O)[O-])cc1 0.7%
CCc1cccc(NS(=O)(=O)c2c(C)nc3scc(C)n3c2=O)c1 1.2%
C[C@@H]1CN([C@H](C)CO)C(=O)c2cc(NC(=O)Nc3ccc(F)cc3)ccc2O[C@@H](C)CCCCO[C@H]1CN(C)Cc1ccc(C(=O)O)cc1 10.2%
COc1ccc(N2C(=NC(=O)C3CC3)SC3CS(=O)(=O)CC32)cc1Cl (stereo not given) 8.01%
Cc1ccsc1C(=O)OCC(=O)NC1CCCCC1 -3%
O=C1CC(N2CCN(c3ccccc3)CC2)C(=O)N1c1cccc(Cl)c1 (stereo not given) 11.1%
COc1ccc(N2CC(C(=O)NNC(=O)c3ccc(Br)cc3)CC2=O)c(OC)c1 (stereo not given) 5.62%
O=C(Nc1nc(-c2ccc(F)cc2)cs1)c1cccc(N2C(=O)CCC2=O)c1 4.08%
CCOC(=O)N1c2ccccc2Sc2ccccc21 1.37%
Cc1ccc(SCC(=O)N2c3ccccc3Sc3ccccc32)cc1 6.99%
COc1cc2c(cc1OC)C(c1cccs1)N(C(=O)c1ccncc1)CC2 (stereo not given) 11.6%
COc1cccc(OCC(=O)NC2CCCCCC2)c1 -1.14%
NNC(=O)c1cc2cc3ccccc3nc2s1 4.35%
CCN1CCN(C(=O)c2cc3cc4cc(OC)ccc4nc3s2)CC1 8.34%
O=[N+]([O-])c1cc([N+](=O)[O-])c(Oc2cc(Cl)ccc2Cl)cc1NC1CCCCCCC1 3.85%
CCOC(=O)C1CCN(Cc2cccc(Oc3ccc(Cl)cc3)c2)CC1 21%
CCOC(=O)C1CCCN(Cc2ccc(-c3ccccc3)cc2)C1 (stereo not given) -2.6%
COc1cccc(CN2CCC(C(=O)N3CCN(c4ccccc4F)CC3)CC2)c1 15.7%
CCOC(=O)C1CCN(Cc2cccc(OCc3ccccc3)c2)CC1 19.5%
CCOC(=O)C1CCN(Cc2ccc(OCc3ccccc3)cc2)CC1 18.4%
CCOC(=O)C1CCN(Cc2ccccc2C)CC1 2.84%
COc1cccc(CN2CCC(C(=O)N3CCN(Cc4ccc5c(c4)OCO5)CC3)CC2)c1 27.8%
CCOC(=O)C1CCN(Cc2ccccc2C(F)(F)F)CC1 8.95%
CCSc1ccc2nnc(-c3cccc(F)c3)n2n1 6.86%
COC(CN(C)C(=O)C1CCC(CNS(=O)(=O)c2ccccc2)CC1)OC (stereo not given) 6.07%
COc1ccc(CNC(=O)COC(=O)CN2C(=O)C3CCCCC3C2=O)cc1 (stereo not given) 12.8%
CC(C)c1nccn1CCC(=O)O 7.06%
C[C@H]1CN([C@@H](C)CO)S(=O)(=O)c2ccc(Br)cc2O[C@H]1CN(C)C(=O)Cc1ccccn1 -10%
O=C1C[C@@H](c2ccccc2)Oc2cc(O)cc(O)c21 7.07%
O=C1CC(c2ccccc2)Oc2cc(O)cc(O)c21 (stereo not given) 7.51%
COc1ccccc1NC(=O)COc1cccc2c1CCNC2=O 5.13%
O=S(=O)(NCC(c1ccc2c(c1)OCO2)N1CCOCC1)c1ccc(Br)cc1 (stereo not given) 5.07%
CC1=C(C#N)C(=O)NC(=O)/C1=C/c1ccc(-c2ccc(S(N)(=O)=O)cc2)o1 25.6%
CCCOC(=O)c1cc(-c2ccc(/C=C3/C(=O)N(C)C(=O)C(C#N)=C3C)o2)ccc1Cl 13.4%
COC(=O)c1ccccc1NC(=O)C/C(C)=N/NC(=O)Cc1ccc(Cl)cc1 4.76%
CC(=O)N1CCc2cc(S(=O)(=O)CCC(=O)N(C)c3cc(C)ccc3C)ccc21 2.95%
COc1ccc(Cn2c(-c3ccc(OC)c(O)c3)nc3ccccc32)cc1O 11.2%
Cc1ccc(NCc2cccnc2)cc1 9.95%
COc1ccc(CNc2ccc(C(=O)O)cc2)cc1 5.05%
COc1ccc(NC(=S)NCc2cccnc2)cc1 2.3%
COc1ccc(CNc2ccc(Br)cc2)cc1 9.45%
O=C(O)c1ccc(C(=O)O)c(C(=O)c2ccc(NC(=O)c3ccccc3)cc2)c1 8.04%
O=C(O)C1(P(=O)(c2ccc(Cl)cc2)c2ccc(Cl)cc2)CCCC1 10.3%
Cn1cc2ccc(N)cc2n1 6.58%
Cc1ccc2cc(N)ccc2n1 10.9%
CC(C)(C)C(=O)N1CCC2CC1c1cc(Cl)ccc12 (stereo not given) 9.89%
CCN(CC)S(=O)(=O)c1ccc(N/N=C/c2cccnc2)nc1 2.22%
CCOc1cccc(/C=N/Nc2ccc(S(=O)(=O)N(CC)CC)cn2)c1O 2.17%
CCN(CC)S(=O)(=O)c1ccc(N/N=C/c2cc(OC)c(OC)cc2OC)nc1 4.42%
CCN(CC)S(=O)(=O)c1ccc(N/N=C/c2cc(OC)ccc2O)nc1 5.07%
CN(CC(=O)Nc1cccc(F)c1)C(=O)Cc1ccsc1 8.14%
Cc1cc(C)c2nc(NC(=O)C3CSC4(C)CCC(=O)N34)sc2c1 (stereo not given) 5.06%
CC1=C(C(=O)OC(C)C)C(c2ccc(Br)s2)NC(=O)N1 (stereo not given) 1.12%
O=C(NCC(c1cccnc1)N1CCOCC1)C1CCCCC1 (stereo not given) 0.64%
COC(=O)c1ccc(OC)c(CN2CCCN(Cc3ccc(F)cc3)S2(=O)=O)c1 6.78%
O=C(O)CN1C(=O)/C(=C/c2ccc(SCc3ccccc3)o2)SC1=S 41%
Cc1cccc(C)c1-n1cccc1/C=C1\SC(=S)N(c2cccc(C(=O)O)c2)C1=O -1.38%
O=C(NCC(c1ccco1)N1CCCC1)c1cccc(NS(=O)(=O)c2ccccc2)c1 (stereo not given) 7.02%
CC(=O)C1=C(O)C(=O)N(Cc2ccccc2)C1c1ccc(N(C)C)cc1 (stereo not given) 5.08%
COc1ccc(C2=NN(Cc3ccccc3)C3C(=O)NC(=O)C23)cc1 (stereo not given) 1.11%
O=C(N/C(=C/c1ccccc1)C(=O)N1CCCCC1)c1ccccc1 7.71%
O=C(N/C(=C/c1ccccc1)C(=O)N1CCCCCC1)c1ccccc1 4.23%
Cc1cc(C)c2[nH]c(=O)c(CN(CC3CCCO3)S(=O)(=O)c3ccc4c(c3)OCCO4)cc2c1 (stereo not given) -7.75%
O=C1C2C3C=CC(C3)C2C(=O)N1Nc1c(Cl)cc(Cl)cc1Cl (stereo not given) -1.67%
CCN(C(=O)CSc1nnc(-c2ccccc2Cl)n1C1CCCC1)C1CCS(=O)(=O)C1 (stereo not given) 10.2%
C=CCn1c(SCC(=O)NC2(C#N)CCCCC2)nnc1-c1ccncc1 -2.35%
CCN1CCN(CCC(=O)Nc2ccc3c(c2)OCO3)CC1 -5.95%
COc1ccc(NC(=O)c2ccc(NC(=O)CN3CCN(c4ccccc4)CC3)cc2)cc1 -2.48%
O=C(CN1CCOCC1)Nc1cccc(S(=O)(=O)N2CCCCCC2)c1 4.7%
O=C(CNCC1CCCO1)Nc1ccccc1N1CCCCCC1 (stereo not given) 15.5%
COc1ccc(N2CCN(CC(=O)Nc3ccc(C)cc3)CC2)cc1 6.34%
COc1ccc(S(=O)(=O)N2CCN(CC(=O)Nc3cccc(OC)c3)CC2)cc1 -0.54%
CN1CCN(CCC(=O)Nc2ccc3c(c2)OCO3)CC1 9.52%
CC1CCCC(C)N1S(=O)(=O)c1ccc(NC(=O)CNCC2CCCO2)cc1 (stereo not given) 13.2%
CC1(C)CC(=O)C=C(NCCN2CCN(C(=S)Nc3ccccc3)CC2)C1 7.52%
Cc1ccc(NS(=O)(=O)c2ccc3c(c2)NC(=O)C(C)C(=O)N3)c(Br)c1 (stereo not given) -1.09%
Cc1onc(-c2ccccc2)c1C(=O)c1c[nH]c(C(=O)NCc2ccccn2)c1 3.33%
c1ccc(NN(Cc2ccccn2)c2ccccc2)cc1 -6.65%
O=C(CCC(=O)c1cccs1)Nc1ncccc1O 11.4%
CCOC(CCNC(=O)c1cn(CC(C)C)c(=O)c2c1c1ccccc1n2C)OCC 17.2%
CC(=O)Nc1cccc(Oc2cc(C#N)c(C#N)cc2N2CCCCCC2)c1 5.07%
O=C(CNC1CCCC1)Nc1ccc(S(=O)(=O)N2CCCCC2)cc1 3.94%
O=C(CNCc1ccccc1Cl)Nc1ccc2c(c1)OCCO2 29.9%
CC1CCCCN1CC(=O)Nc1ccc(Oc2ccccc2)cc1 (stereo not given) 9.36%
O=C(CNC1CCCCC1)Nc1ccc(Cl)cc1 1.58%
O=C(CN1CCN(c2ccccc2)CC1)Nc1ccc2c(c1)OCCO2 0.3%
CC1CCCCN1CC(=O)Nc1ccc2c(c1)OCO2 (stereo not given) 31%
O=C(CSCc1ccc(Cl)cc1)Nc1ccc2c(c1)OCCO2 5.15%
O=C(CN1CCN(c2ccc(F)cc2)CC1)Nc1ccc2c(c1)OCCO2 9.33%
CCC(=O)Nc1ccc(NC(=O)CSc2nnnn2CC)cc1C 6.52%
CCOC(=O)COc1ccc(S(=O)(=O)N2CCN(c3ccccc3)CC2)cc1 8.59%
O=C(CSc1nnc(-c2ccccc2)c(-c2ccccc2)n1)Nc1ccc(Br)cn1 4.25%
Cn1c(=O)[nH]c(=O)c2c1nc(Br)n2C/C=N/Nc1ccccc1 3.62%
COc1ccc(N(CC(=O)Nc2ccc3c(c2)OCCO3)S(=O)(=O)c2cccnc2)cc1 -11.8%
CC(=O)c1ccc(S(=O)(=O)NCCC(=O)NCCc2c[nH]c3ccccc23)cc1 3.35%
